# From PubChem BioAssay AID651820 (National Center for Advancing Translational Sciences (NCATS), 2012)
# “And” between values parts separate entries of the source, which are not always exact repeats. Identical values can stand only once. About 12,000 (3.5%) of roughly 340,000 compounds were called active. Entries that show only a call come without a potency. Roughly 18% stayed inconclusive and do not appear here. Calls follow the shape of the dose curve; as a rule, active = well fitted inhibition curve with a large enough effect; inconclusive = small, poorly fitted or top-dose-only effect, or another doubt; inactive = no such curve, though single readings can be large or run the other way. This excerpt belongs to a sample that is enriched for actives. Where a structure was tested more than once in an assay, its records may differ in their call.
# Assay: qHTS Assay for Inhibitors of Hepatitis C Virus (HCV)
# Conditions: Huh7.5.1 HCVcc-Cre infection, luciferase reporter, 44 h; series mostly up to 41.8 µM
# Text: Hepatitis C virus (HCV) infects about 200 million people in the world. Many infected people progress to chronic liver disease including cirrhosis with a risk of developing liver cancer. To date, there is no effective vaccine for hepatitis C. Current therapy based on interferon is only effective in about half of the patients and is associated with significant adverse effects. The fraction of people with HCV who can complete a successful treatment is estimated to be no more than 10 percent. Recent development of direct-acting antivirals against HCV, such as protease and polymerase inhibitors, is promising but still requires combination with peginterferon and ribavirin for maximal efficacy. In addition, these agents are associated with high rate of resistance and many have significant side effects. Due to the lack of a culture system for infectious HCV, the search for new HCV drugs has been greatly hampered. […] High-throughput screening (HTS) with an infectious HCV system would cover the complete spectrum of potentially druggable targets in all stages of HCV lifecycle, and would have more biological relevance than other cell-based assays. Moreover, targeting several key processes in the viral life cycle may not only increase antiviral efficacy; more importantly, it may also reduce the capacity of the virus to develop resistance to the compound. The goal of this project is to identify novel HCV inhibitors as new therapies for hepatitis C, using a highly sensitive and specific assay platform which is based on a HCV infectious cell culture system established in the laboratory and adapted for high-throughput HCV drug screen. NIH Chemical Genomics Center [NCGC] NIH Molecular Libraries Probe Centers Network [MLPCN] MLPCN Grant: MH095511 Assay Submitter (PI): Jake Liang, NIDDK
# The assay will start with plating 1,000 cells/well in 3 µL volume and culture for 4 h. Then 23 nL of compounds from the library collection will be added to each well, followed by adding 2.5 µL of HCVcc-Cre virus (~ 0.5 moi) and further cultured for 44 h before the luciferase assay. A volume of 4.5 µL luciferase substrates will be added to each well and the plates will be incubated at room temperature for 15 min. and then read for 15 sec. for the luciferase activity
Compound,Potency,"activity change, negative = inhibition"
Cc1cccc(C)c1NC(=O)CN(C)C(=O)CCC(=O)c1ccccc1,inactive,
CCN(CC)S(=O)(=O)c1ccc(OC)c(NC(=O)CCc2c(C)noc2C)c1,inactive,
CN(C)CCn1c2c(c(SCC(=O)Nc3ccccc3C(F)(F)F)nc1=O)CCCC2,inactive,
CCCCOC(=O)Cn1c(=N)n(CCN(CC)CC)c2ccccc21,inactive,
Oc1c(C(c2ccccn2)N2CCOCC2)ccc2cccnc12 (stereo not given),3.55 µM (active),
CCCN(C(=O)c1nc2nccc(C)n2n1)c1c(N)n(Cc2ccccc2)c(=O)[nH]c1=O,inactive,
CCOc1ncccc1C(=O)OCC(=O)N1c2ccccc2CC1C (stereo not given),inactive,
CNc1nc(Nc2ccc(C)c(Cl)c2)nc(N)c1[N+](=O)[O-],11.2 µM (active),
CN(C(=O)Cn1nnc(-c2ccc(F)cc2)n1)C1CCS(=O)(=O)C1 (stereo not given),inactive,
Brc1ccc(CN2CC[C@H]3C=CCc4cccc(c43)C2)cc1,inactive,
O=C(c1ccc(F)cc1)N1CCC(C(=O)N2CCN(S(=O)(=O)c3ccccc3Br)CC2)CC1,inactive,
Cc1csc(=O)n1CC(=O)Nc1ccc(S(C)(=O)=O)cc1,inactive,
CCOc1ccc(CC(=O)Nc2ccc(S(=O)(=O)Nc3cc(C)on3)cc2)cc1OCC,inactive,
C[C@H](O)[C@@H]1C(=O)N2CCc3ccc(N4CCOCC4)cc3[C@@H]2C[C@@H]1N(C)C(=O)C(C)(C)C,,-22.9% [at 8.37 µM] (inactive)
O=C(NCCS(=O)(=O)N1CCN(c2ccccc2)CC1)c1ccco1,,5.8% [at 8.37 µM] (inactive)
O=C(Cc1ccc(Br)cc1)NCCc1ccccc1,inactive,
O=C(COC(=O)CSc1ccccc1)Nc1ccc(F)cc1F,inactive,
COc1ccc(NS(=O)(=O)c2ccc(C(=O)Nc3c(C)n(C)n(-c4ccccc4)c3=O)cc2)cc1,inactive,
CCN1C(=O)[C@H]2[C@@H](c3ccc(C)cc3)N3C(=O)N(c4cccc(Br)c4)C(=O)[C@@]3(CC)[C@H]2C1=O,inactive,
COc1cc(OC)c(NC(=O)c2ccc(Br)o2)cc1Cl,11.2 µM (active),
O=C(Nc1ccccc1C(=O)N1CCOCC1)c1ccc(CSc2ccccc2)cc1,inactive,
CC(=O)c1ccc(S(=O)(=O)N2CCN(C(=O)/C=C/c3ccc4ccccc4n3)CC2)cc1,inactive,
CN1CCc2nc(SC(C(=O)O)c3ccccc3)c(C#N)c(-c3cccs3)c2C1 (stereo not given),10 µM (active),

Compound,Potency,"activity change, negative = inhibition"
CC1CCN(C(=O)COC(=O)CCC(=O)c2cccs2)CC1,inactive,
COc1ccc(-c2ccc(CNCCCN3CCOCC3)o2)cc1Cl,11.2 µM (active),
COC(=O)CCCCCN1C(=O)NC(c2ccc(-c3ccccc3)cc2)C(C(=O)OCc2ccccc2)=C1C (stereo not given),,4.51% [at 8.37 µM] (inactive)
CCOC(=O)c1c(NC(=S)NC)sc2c1CCCC2,inactive,
COc1ccc(S(=O)(=O)N2CCOCC2)cc1NC(=O)COc1ccccc1,inactive,
CN(C(=O)c1cccc(NC(=O)Cc2ccc(NC(=O)C3CCCN(C(=O)C4CC4)C3)cc2)c1)C1CC1 (stereo not given),inactive,
CCCN=C1N(C)C[C@@H]2[C@@H]3C(=O)N(Cc4ccccc4)C(=O)[C@@H]3[C@](C)(C(=O)OC)N12,,12% [at 8.37 µM] (inactive)
CCCn1c2ccccc2c2cnn(CC(=O)NCCCN3CCCCC3CC)c(=O)c21 (stereo not given),11.2 µM (active),
Cc1nnc(NC(=O)c2ccc3nccnc3c2)s1,inactive,
CC(C)(C)C(=O)CSc1ccc(S(=O)(=O)N2CCCC2)cn1,inactive,
O=C(NC1CCCCCC1)C1CCN(C(=O)c2ccc(Cl)cc2)CC1,inactive,
COc1cccc(COC(=O)C2CCN(S(=O)(=O)c3cccs3)CC2)c1OC,inactive,
Cc1ccc(SCC(=O)Nc2ccc3c(c2)OCCO3)cc1,inactive,
O=C(NN1CCOCC1)c1cccc(F)c1,inactive,
O=C1CCC/C=C\C[C@@H](CC(=O)N(CCO)Cc2ccccc2)C(=O)NCCO1,inactive,
CSc1nc(-c2ccccc2)nc(C(Cl)Cl)n1,3.98 µM (active),
CC(=O)Nc1ccc(NC(=O)C(C)OC(=O)C2CC(=O)N(CCc3ccccc3)C2)cc1 (stereo not given),inactive,
CCOC(=O)c1c(NC(=S)NC(=O)c2ccco2)sc2c1CCCC2,inactive,
O=C(COC(=O)C1(c2ccc(F)cc2)CCCC1)N1CCNC1=O,inactive,
COc1ccc2nc(NC(=O)NC3CCCCC3)sc2c1,inactive,
CCC1([N+](=O)[O-])COC(c2ccc(C(C)C)cc2)OC1 (stereo not given),inactive,
CN(CC(=O)Nc1ccc(F)c(F)c1F)C(=O)C1CC(=O)N(C2CCCC2)C1 (stereo not given),inactive,
COc1cc2nc(Cl)nc(NCCO)c2cc1OC,inactive,

Compound,Potency,"activity change, negative = inhibition"
c1ccc(-c2cc(-c3ccccc3)[nH]n2)cc1,inactive,
COc1cccc(NC(=O)c2nn(C34CC5CC(CC(C5)C3)C4)cc2[N+](=O)[O-])c1,31.6 µM (active),
COc1cc(C=O)c(Br)cc1OCC(=O)NCc1ccccc1,inactive,
O=C(CSc1nnc(Nc2ccccc2F)s1)NC1CCCC1,inactive,
S=C(Nc1ccc(Cl)cc1Cl)N1CCCC1,inactive,
Cc1ccc(NC(=O)c2csc3c2CCCC3)cc1,inactive,
COc1ccc(S(=O)(=O)N2C[C@H]3CON(C)[C@H]3C[C@H]2c2cccc(Br)c2)cc1,,28% [at 8.37 µM] (inactive)
CCOC(=O)c1ccc(NC(=O)CCn2c(=O)oc3ccccc32)cc1,inactive,
COc1ccccc1NC(=O)COC(=O)CNC(=O)C1CCCCC1,inactive,
CC(OC(=O)CNC(=O)c1ccc(Cl)c([N+](=O)[O-])c1)C(=O)NCc1ccco1 (stereo not given),,-1.08% [at 8.37 µM] (inactive)
Cc1cc2oc3ccc(NCCC4CCCN4C)cc3c(=O)c2cc1C (stereo not given),14.1 µM (active),
CCNC(=O)N1c2ccccc2Sc2ccccc21,inactive,
O=C(CCNC(=O)c1ccc(Br)cc1)NCCCc1ccccc1,inactive,
COCCn1c(SCc2nc3cc(OC)c(OC)cc3c(=O)[nH]2)nnc1-c1ccncc1,inactive,
Cc1nc2sc(C(=O)c3ccccc3)c(N)c2c2c1CCCC2,25.1 µM (active),
Cc1csc(NC(=O)C2=COCCO2)n1,inactive,
Cc1cc(C(=O)Nc2ccc(C)c(S(=O)(=O)N3CCOCC3)c2)c2ccccc2n1,11.2 µM (active),
CSc1ccccc1C(=O)OCC(=O)N1CCN(C(C)=O)CC1,inactive,
CCNC(=O)N(CC)C[C@H]1N[C@@](CC)(C(=O)OC)[C@H]2C(=O)N(Cc3ccccc3)C(=O)[C@@H]12,,23% [at 8.37 µM] (inactive)
COc1cccc(N(C(=O)C2COc3ccccc3O2)C(C(=O)NC2CCCCC2)c2ccc(O)cc2)c1 (stereo not given),inactive,
Cc1ccccc1-c1cc(C(=O)NCc2cccs2)n(CC2CC(c3cccnc3)=NO2)n1 (stereo not given),inactive,
COC(=O)c1sc(NC(=O)c2ccc(OC)cc2OC)nc1C,inactive,
CCCCN(CC)CCCNC(=O)CS(=O)(=O)Cc1nc(-c2cccc(OC)c2)oc1C,inactive and 20 µM (active),

Compound,Potency,"activity change, negative = inhibition"
NC(N)=Nc1nc(-c2ccccc2)c2cc(Cl)ccc2n1,11.2 µM (active),
CC1CCCN(C(=O)Cn2c(=O)oc3cc(S(=O)(=O)N4CCCCC4C)ccc32)C1 (stereo not given),inactive,
CC(OC(=O)CCCOc1ccccc1)C(=O)Nc1ccc(Cl)cn1 (stereo not given),inactive,
CCC(C)C1(C2CCCC2)NC(=O)NC1=O (stereo not given),inactive,
Nc1nonc1-n1nnc(C(=O)N/N=C/c2ccccc2O)c1CN1CCCC1,inactive,
Cc1csc(SCC(=O)Nc2sccc2C#N)n1,inactive,
Cc1ccc(C(=O)N/C(=C/c2ccc(-c3cccc([N+](=O)[O-])c3)o2)C(=O)NCCCN(C)C)cc1,11.2 µM (active),
CCN(CC)CCCNC(=O)c1cc2c(=O)[nH]c3ccc(C)cc3c2s1,inactive,
COC(=O)c1cc(C(=O)CSc2nc(C)cc(C)n2)ccc1O,inactive,
CN1CCN(C2Cc3ccc(Cl)cc3Sc3ccc(F)cc32)CC1 (stereo not given),31.6 µM (active),
COc1cc(OC)cc(C(=O)Nc2ccc(S(=O)(=O)Nc3cc(C)on3)cc2)c1,inactive,
Cn1c(=O)[nH]c2c(c(C(=O)O)nn2C)c1=O,inactive,
O=c1c2c(nc3n1CCCCC3)sc1c(O)cccc12,inactive,
O=C(Nc1ccc(OC(F)(F)F)cc1)c1ccc2c(c1)no[n+]2[O-],31.6 µM (active),
CN(CC(=O)Nc1ccc(C(N)=O)cc1)S(=O)(=O)c1ccc2c(c1)OCCO2,inactive,
O=C(CC1SC(N2CCOCC2)=NC1=O)Nc1ccccc1F (stereo not given),inactive,
CC1=C(C(=O)OCc2ccccc2)C(c2ccc(C(F)(F)F)cc2)NC(=O)N1CCCCCC(=O)O (stereo not given),inactive,
O=C(CCC(=O)N1CCN(S(=O)(=O)c2ccc(Cl)cc2)CC1)NCc1cccc(C(F)(F)F)c1,11.2 µM (active),
CC(C)(C)OC(=O)N1CCC(C(=O)Nc2cccc(C(=O)NCCc3ccccc3)c2)CC1,8.91 µM (active),
CC(NC(=O)c1ccccc1)C(=O)Nc1ccccc1 (stereo not given),inactive,
CC(=O)c1c(C)[nH]c(C(=O)COc2ccc3c(C)cc(=O)oc3c2)c1C,inactive,
